B2AR arrestin: beta2AR (human) beta-arrestin recruitment activity; P07550; beta-arrestin recruitment to beta2AR, cell-based reporter; Potency, µM (titrated, usually from 46.1 µM), actives largely listed as activators; 330,000 compounds, 0.02% hits; active means well fitted activation curve with a large enough effect; inconclusive means small, poorly fitted or top-dose-only effect; further: nearly all actives have a fitted effect of over 65% in size
Target sequence (P07550 whole entry, looked up): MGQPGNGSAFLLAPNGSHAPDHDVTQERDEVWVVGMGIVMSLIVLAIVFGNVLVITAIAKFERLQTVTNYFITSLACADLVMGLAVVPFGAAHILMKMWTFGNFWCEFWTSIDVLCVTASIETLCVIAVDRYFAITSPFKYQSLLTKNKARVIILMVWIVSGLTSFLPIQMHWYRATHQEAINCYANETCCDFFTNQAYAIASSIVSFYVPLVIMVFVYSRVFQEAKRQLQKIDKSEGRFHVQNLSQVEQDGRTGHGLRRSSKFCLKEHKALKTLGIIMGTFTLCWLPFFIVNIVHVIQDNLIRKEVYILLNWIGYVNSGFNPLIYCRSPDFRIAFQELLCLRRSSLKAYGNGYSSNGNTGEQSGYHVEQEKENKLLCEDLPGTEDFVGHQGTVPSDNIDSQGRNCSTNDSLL
D3 antag: antagonists of human D3 dopamine receptor | 360,000 compounds, 2.5% hits | D3R cells, DiscoveRx beta-arrestin luminescence, antagonist mode; stronger effect = lower value | max response, negative = inhibition, % | AID 652054; in the data active means max response below about -50%; inconclusive means no clear call, values can overlap the other calls
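Cells plated overnight at 1500 cells/well, then exposed to library compounds with dopamine controls for 90 minutes at 37 degrees C. DiscoveRx reagent added for 30–60 minutes at room temperature; luminescence read, quantitative HTS format.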
D3 ag: activates the human D3 dopamine receptor. max activation, %. D3R DiscoveRx beta-arrestin cells, luminescence, 90 min. 410,000 compounds, 0.58% hits. AID 652048; in the data active means max activation above about 30%
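Cells at 1500/well, incubated overnight, then treated with pinned compounds (dopamine as control) for 90 min at 37 degrees C. DiscoveRx reagent added for 30 - 60 minutes at room temperature; luminescence read.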
Giardia kill: kills Giardia lamblia; 340,000 compounds, 0.15% hits; Giardia lamblia trophozoite viability; AID 540267; activity change, % at 7.66 µM, hits read low; in the data active means activity change below about -80%; inconclusive means between about -30% and that limit;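 further: parasites exposed to compound for two days anaerobically before the ATP read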
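Compounds were tested on trophozoites seeded at 100 cells/well and held 48 hrs at 37 deg C anaerobically. An ATP-based luminescent kit measured the remaining live cells.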
A number is an active result; . = inactive; ? = inconclusive; / = no result given. This is a sample that favours compounds with a hit; in the whole collection about 2.8% have one here.

SMILES | B2AR arrestin | D3 antag | D3 ag | Giardia kill
Cc1ccc(Cn2ncc(Cl)c(Cl)c2=O)cc1 | . | ? | . | .
O=C(NCc1ccc2c(c1)OCO2)c1ccccc1Cl | / | . | . | .
Cc1cc(/C=N/NC(N)=S)c(C)n1-c1ccc(Br)cc1 | ? | -67 | . | .
CC1CCN(CC(=O)Nc2cccc([N+](=O)[O-])c2)CC1 | . | -58 | . | .
CCOC(=O)C1(CCc2ccccc2)CCN(Cc2cc(OC)c(OC)cc2OC)CC1 | . | . | . | .
CCN1CCN(c2ccc(NC(=O)COc3ccc(Cl)cc3C)cc2)CC1 | . | -51.6 | . | ?
COc1ccc(C(CNC(=O)c2oc3ccc(C)cc3c2C)N2CCCCC2)cc1 (stereo unspecified) | . | -104.4 | . | .
Nc1nc(-c2ccccc2)c(N=Nc2cccc3ccccc23)s1 | . | ? | . | .
Cn1c(CCN2CCCCC2)nc2cc(NS(=O)(=O)c3ccc(Cl)cc3)ccc21 | . | -72 | . | .
O=C(NCCCN1CCCC1)C1CCN(C(=O)c2cc3sccc3n2Cc2ccc(F)cc2)CC1 | . | -52.4 | . | .
O=[N+]([O-])c1ccccc1N/N=C/c1c[nH]c2ccccc12 | . | -51.6 | . | .
CC(C)(C)NC(=O)C(c1ccc(F)cc1)N(Cc1ccccc1Cl)C(=O)c1ccn[nH]1 (stereo unspecified) | 1µM | . | . | ?
CC1(C)S[C@@H]2[C@H](NC(=O)C(C(=O)Oc3ccc4c(c3)CCC4)c3ccccc3)C(=O)N2[C@H]1C(=O)O (stereo partly specified) | / | / | . | /
COC(=O)c1cc(=O)nc2scc(C)n12 | . | . | . | .
C1CCN(CCC2CCCCN2)CC1 (stereo unspecified) | / | . | . | /
Cc1nn(-c2ccc(N3CCOCC3)nn2)c(C)c1CCC(=O)Nc1ccc(F)cc1F | / | / | 75 | /
Cc1cc(CNC(=O)[C@]2(C(F)(F)F)C[C@H](CCC3CCCCC3)CCCO2)nn1C | / | / | / | .
CN1CCN(C(=S)NCCc2ccccc2)CC1 | . | -87.1 | . | .
COc1ccc(C2CC(=O)c3cnc(Nc4cc(C)cc(C)c4)nc3C2)cc1 (stereo unspecified) | . | . | 49 | .
Cc1ccc(C(=O)CN2/C(=C(\O)c3ccccc3)C(=O)c3ccccc3S2(=O)=O)c(C)c1 | . | -50 | . | .
O=C(O)c1ccc(NC(=O)c2cn(-c3ccccc3)nc2-c2ccc(F)cc2)cc1 | . | . | . | .
COc1ccc(NC(=O)C2Cc3c(-c4cccc(NC(C)=O)c4)ccnc3O2)cc1 (stereo unspecified) | / | -58 | . | /
Cc1ccc2nc(-c3ccccc3)c(Cc3ccccc3C(F)(F)F)n2c1 | / | -54 | . | /
O=C(NCCc1ccccc1)c1c[nH]c2c(F)cccc2c1=O | . | -50.2 | . | .
COc1cc(Cl)cc(/C=N\NC(=O)c2ccc3c(c2)OCO3)c1O | / | . | . | /
SMILES | B2AR arrestin | D3 antag | D3 ag | Giardia kill
O=C(O)COc1ccccc1C1Nc2ccccc2-c2nnc(SCc3ccc(Cl)cc3)nc2O1 (stereo unspecified) | / | / | . | /
COC(=O)[C@H](C)N(Cc1ccc(Cl)c(Cl)c1)S(=O)(=O)CCN1CCN(c2ccccc2)CC1 | . | -71 | . | .
CCN(CC)CCNC(=S)Nc1ccc(Cl)cc1 | . | -51 | . | .
O=C(O)c1ccc(Nc2ccc3nonc3c2[N+](=O)[O-])cc1 | . | . | . | .
Cc1nn(-c2ccccc2)c(C)c1/C=N/n1c(-c2ccncc2)n[nH]c1=S | . | -52 | . | .
Cc1ccc(C(C)C)c(OCC(=O)Nc2ccc3c(c2)nc(CN2CCCC2)n3C)c1 | . | -67 | . | ?
CC(=O)OCC(NC(=O)C(C)NC(=O)OC(C)(C)C)C1OC(n2cc(F)c(=O)[nH]c2=O)C(OC(C)=O)C1OC(C)=O (stereo unspecified) | / | / | / | .
CCOC(=O)c1c(C)c(-c2ccccc2)n(CC(=O)Nc2cc(C)cc(C)c2)c1C | / | / | . | /
Brc1ccc(OCc2ccccc2)c(CNCc2ccncc2)c1 | . | -62.0 | . | .
CCc1ccc(-n2c(=O)c3cccnc3n2CC(=O)N(CC)c2cccc(C)c2)cc1 | / | / | . | /
CCc1cccc(C)c1NC(=O)C(CC)Sc1nc2ccncc2[nH]1 (stereo unspecified) | / | / | . | /
O=C(C1CCN(S(=O)(=O)c2cccc3cccnc23)CC1)N1CCn2c1nc1ccccc12 | . | -184.4 | . | .
O=C(Cn1nc(C(F)(F)F)c2c1CCCC2)NC1CCCC1 | . | -55.1 | . | .
CN1CCN(NC(=O)CN2C(=O)/C(=C/c3c(Cl)cccc3Cl)SC2=S)CC1 | . | . | . | .
O=S1(=O)CCOC[C@H](c2ccccc2)N1Cc1cccc(Cl)c1 | . | -59 | . | .
Cc1cccc2sc(NS(=O)(=O)c3ccccc3)nc12 | . | -64.5 | . | .
CN1CCN(c2cc(N3CCc4ccccc4C3)c(F)cc2[N+](=O)[O-])CC1 | . | -61.1 | . | .
Cc1ccccc1NS(=O)(=O)c1ccc(OCC(=O)N2CCCCC2)cc1 | . | . | 32 | .
CC1CCN(CC(O)COCCC23CC4CC(CC(C4)C2)C3)CC1 (stereo unspecified) | . | -57 | . | .
CC1=NN(C(N)=S)C(=O)C1N=Nc1ccc([N+](=O)[O-])cc1 (stereo unspecified) | 7.08µM | . | . | .
COc1ccc(C(CNC(=O)c2cc3ccccc3o2)N2CCCC2)cc1 (stereo unspecified) | . | -84.1 | . | .
Cc1ccc(-c2n[nH]c(=S)n2/N=C\c2ccco2)cc1 | . | . | . | .
CN1C(=O)C2(CCCCC2)C1c1ccccc1 (stereo unspecified) | . | -76 | . | .
COc1ccc(/C=N/Nc2cc(C)nc3ccccc23)cc1 | . | . | . | .
Cc1ccc(-n2ncc3c(Nc4cccc(C(F)(F)F)c4)ncnc32)cc1C | / | / | . | /
SMILES | B2AR arrestin | D3 antag | D3 ag | Giardia kill
CN(CCOc1cccc(C(F)(F)F)c1)Cc1ccccc1 | . | -87.3 | . | .
CCN1CCN(CCCNC(=O)c2csc3c2CCCCC3)CC1 | . | -54 | . | .
CNCCOc1ccccc1C(C)(C)C | . | -54 | . | .
Cc1nn2c(C)c(C(=O)NC(C)(C)C)cnc2c1-c1ccc(F)cc1 | / | / | . | /
Nc1nc(NCc2ccc(Cl)cc2Cl)c2[nH]cnc2n1 | / | / | / | .
CCc1nc2ccc(C(=O)N(C)CCN(C)C)cn2c1N(C)Cc1cc2ccccc2s1 | / | -69 | . | /
COC(=O)c1sc2cccc(F)c2c1S(=O)(=O)Nc1ccc(N(C)C)cc1 | / | / | . | /
CC(=O)N(c1ccc(Cl)cc1)c1c[nH]c2ccccc12 | . | -67 | . | .
O=C(c1ccccc1F)N1c2nc(-c3ccco3)nn2C2(CCCCC2)[C@@H]2CCCC[C@@H]21 | / | / | . | /

Source: PubChem BioAssay
